{"source": "PubChem BioAssay (NCI)", "note": "About 83,000 compounds went through this panel and 20% of them were active in at least one assay; those are over-represented in the sample as a whole.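 Values shown are percent growth following 48 h exposure of cells in 96-well plates to a single concentration of compound; below 10 was considered active.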 The source made the active and inactive calls.", "data": [{"system": "MDA-MB-468 breast", "assay": "NCI-60 one-dose screen, 48 h (100 = growth as untreated, 0 = no growth, -100 = all killed)", "conditions": "10 µM unless noted", "values": [{"compound": "CC1CCc2cc(F)cc3c(=O)c(C(=O)O)cn1c23", "note": "(stereo unspecified)", "growth": "109% (inactive)"}, {"compound": "Clc1ccc(-c2nc(-c3c[nH]c4ncccc34)cs2)cc1", "growth": "80.2% [100 µM] (inactive)"}, {"compound": "CCN(CC)CC(=O)Nc1c(C)cccc1C", "growth": "101% (inactive)"}, {"compound": "Cc1ccc2ccc3ccc(C)nc3c2n1.Cc1ccc2ccc3ccc(C)nc3c2n1.Oc1c(Cl)cc(Cl)c2ccc(CN3CCCCC3)nc12.[Ru]", "growth": "-80% (active)"}, {"compound": "COc1cccc(C2C(C#N)=C(N)Oc3cc(OCCCCCC[P+](c4ccccc4)(c4ccccc4)c4ccccc4)ccc32)c1", "note": "(stereo unspecified)", "growth": "-64.3% (active)"}, {"compound": "C=C1CCC2C(C)(CO)C(O)CCC2(C)C1C/C=C1/C(=O)OCC1Oc1ccccc1C", "note": "(stereo unspecified)", "growth": "60% (inactive)"}, {"compound": "CS(=O)(=O)CCNCc1ccc(-c2ccc3ncnc(Nc4ccc(OCc5cccc(F)c5)c(Cl)c4)c3c2)o1", "growth": "-56.5% (active)"}, {"compound": "O=S(=O)(NCCNc1nccc(-n2cnc3ccccc32)n1)c1ccc(Cl)cc1", "growth": "101% (inactive)"}, {"compound": "CCCc1cc2cc(-n3nc(C)c4c3CC(C)(C)CC4=O)cc(NC3CCSCC3)c2c(=O)[nH]1", "growth": "14.3% (inactive)"}, {"compound": "CC(=O)c1ccc(Nc2nc(SCC(C)C)nc(-c3ccc(F)cc3)c2C#N)cc1", "growth": "118% (inactive)"}, {"compound": "Cc1ccc(-n2cc(-c3ccccc3)c3c2N=NN2CCN=C32)cc1", "growth": "103% (inactive)"}, {"compound": "CCOc1ccc(/C=C/C(=O)c2ccccc2)cc1", "growth": "68.2% (inactive)"}, {"compound": "COc1ccc2cc(/C=C3\\N=C(c4cc(OC)c(OC)c(OC)c4)OC3=O)c(OC)nc2c1", "growth": "108% (inactive)"}, {"compound": "CCNC(=O)Oc1ccc(/C(=C(\\C)c2ccc(Cl)cc2)c2ccc(OCCN(CC)CC)cc2)cc1", "growth": "67.5% (inactive)"}, {"compound": "CCN(CC)Cc1c(-c2cccc(OC(F)(F)F)c2)[nH]c2ccc(N3CCCC3)cc2c1=O", "growth": "93.1% (inactive)"}, {"compound": "Cc1ccc(C(=O)c2ccc(CC(=O)N=Nc3c(O)[nH]c4ccc(OC(F)(F)F)cc34)n2C)cc1", "growth": "108% (inactive)"}, {"compound": "CC(C)CSc1nc(Nc2ccccc2)c(C#N)c(-c2ccc(F)cc2)n1", "growth": "16.4% (inactive)"}, {"compound": "COc1ccc2c(c1)c(-c1cc(N)n3nc(-c4cn(C)c5ccc(OC)cc45)cc3n1)cn2C", "growth": "142% (inactive)"}, {"compound": "O=C(Nc1ncc(Cc2ccccc2Cl)s1)c1ccc2c(c1)OCCO2", "growth": "18.5% (inactive)"}, {"compound": "O=c1c2cc(-c3ccc(F)cc3F)ccc2n(Nc2ccccc2)c(=O)n1-c1cccc(C(F)(F)F)c1", "growth": "-10.4% (active)"}, {"compound": "O=C1C=CC(O)=CC1=P(c1ccccc1)(c1ccccc1)c1ccccc1", "growth": "92% (inactive)"}, {"compound": "COc1ccc(S(=O)(=O)NCCCNc2nccc(-c3c(-c4cccc(N)c4)nc4sccn34)n2)cc1", "growth": "78.7% (inactive)"}, {"compound": "CC1(C)C2=C(C(=O)N1Cc1ccccc1)C(c1ccco1)N(C(=O)C1CCC1)CCN2", "note": "(stereo unspecified)", "growth": "112% (inactive)"}, {"compound": "C#CCNC(=O)[C@H](Cc1ccccc1)NC(=O)[C@]12CC[C@@H](C(=C)C)[C@@H]1[C@H]1CC[C@@H]3[C@@]4(C)Cc5c([nH]c6ccccc56)C(C)(C)[C@@H]4CC[C@@]3(C)[C@]1(C)CC2", "growth": "97.9% (inactive)"}, {"compound": "O=c1[nH]c2ccccc2cc1-c1nnc(Cc2ccccc2)o1", "growth": "53.9% (inactive)"}, {"compound": "O=C1C=CC(=O)N1c1cccc2c1CCCC2", "growth": "95.1% (inactive)"}, {"compound": "N#Cc1c(-c2cccs2)cc(-c2cnccn2)nc1SCC(=O)Nc1ccc(Br)cc1", "growth": "81.1% (inactive)"}, {"compound": "O=c1[nH]nnc2cc(Cl)ccc12", "growth": "104% (inactive)"}, {"compound": "COc1cc(/C=C/C(=O)c2ccc(O)c(CN3CCN(c4cc5c(cc4F)c(=O)c(C(=O)O)cn5C4CC4)CC3)c2)cc(OC)c1OC", "growth": "6.61% (active)"}, {"compound": "C=C1c2nc3ccccc3n2C=C(c2ccc(Cl)cc2)N1Cc1ccc(OC)cc1", "growth": "80.8% (inactive)"}, {"compound": "Nc1nc(N)c2c(n1)NC(c1cccc(Nc3ccnc4cc(C(F)(F)F)ccc34)c1)CC(c1ccc(F)cc1)=N2", "note": "(stereo unspecified)", "growth": "18% (inactive)"}, {"compound": "NC/C(=C/F)COc1ccc2nc(NCc3cccnc3)oc2c1", "growth": "107% (inactive)"}, {"compound": "COc1cc(-c2nn(-c3ccccc3)cc2-c2ccnc(NCCNS(=O)(=O)c3ccc(Cl)cc3)n2)ccc1Cl", "growth": "31.2% (inactive)"}, {"compound": "CC[N+](CC)=c1cc2oc3cc(N(C)C)ccc3nc-2cc1C", "growth": "-14% (active)"}, {"compound": "CCOC(=O)NNc1nncc2ccccc12", "growth": "105% (inactive)"}, {"compound": "COc1cc(C2C3=C(COC3=O)N(CCO)c3cc4c(cc32)OCO4)cc(OC)c1O", "note": "(stereo unspecified)", "growth": "-35.5% (active)"}]}]}
